According to PubChem BioAssay AID2796 (The Scripps Research Institute Molecular Screening Center, 2010):
The whole screen tested about 320,000 compounds, of which about 8,000 (2.5%) were called active. The entries come from a sample that favours actives as a whole. Unmarked numbers belong to inactive results. Cut-off read from the data, not from the text of the source: active = activation above about 47%; inactive = the rest.

Biological target: Aryl hydrocarbon receptor (Homo sapiens) (UniProt P35869)
Assay: AHR activators, primary screen, cell-based, luminescence, luciferase reporter, human (AID 2796);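 note: 0% = vehicle wells and 100% = reference agonist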
Settings: AHR-responsive luciferase reporter cells, at 5 µM, active compounds read high

Sequence of Aryl hydrocarbon receptor (Homo sapiens) (P35869 whole entry, looked up): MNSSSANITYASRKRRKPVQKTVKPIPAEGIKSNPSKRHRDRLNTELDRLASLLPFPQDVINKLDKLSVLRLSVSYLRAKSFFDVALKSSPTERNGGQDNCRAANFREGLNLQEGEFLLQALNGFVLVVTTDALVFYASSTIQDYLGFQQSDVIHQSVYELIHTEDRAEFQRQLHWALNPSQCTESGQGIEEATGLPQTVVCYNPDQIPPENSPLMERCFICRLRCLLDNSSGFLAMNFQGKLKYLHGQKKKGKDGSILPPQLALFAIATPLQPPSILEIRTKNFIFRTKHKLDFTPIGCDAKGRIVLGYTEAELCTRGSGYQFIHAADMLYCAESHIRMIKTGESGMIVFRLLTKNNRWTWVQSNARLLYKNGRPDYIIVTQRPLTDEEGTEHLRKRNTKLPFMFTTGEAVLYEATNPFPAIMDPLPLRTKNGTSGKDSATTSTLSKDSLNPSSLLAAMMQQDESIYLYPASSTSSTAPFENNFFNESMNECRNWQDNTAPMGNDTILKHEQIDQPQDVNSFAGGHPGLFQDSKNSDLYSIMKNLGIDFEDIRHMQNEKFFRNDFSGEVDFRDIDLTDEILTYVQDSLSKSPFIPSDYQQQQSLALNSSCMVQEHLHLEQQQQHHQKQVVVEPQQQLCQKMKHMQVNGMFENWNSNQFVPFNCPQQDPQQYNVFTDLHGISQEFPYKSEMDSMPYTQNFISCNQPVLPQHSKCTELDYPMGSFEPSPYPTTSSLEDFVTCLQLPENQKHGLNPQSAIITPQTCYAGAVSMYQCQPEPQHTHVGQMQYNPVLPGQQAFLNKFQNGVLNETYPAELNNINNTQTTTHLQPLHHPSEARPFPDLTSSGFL

Structure (SMILES)	activation
Cc1ccc(C)c(NC(=O)COC(=O)CSc2ccccc2)c1	-0.94%
CC(C)(C)OC(=O)CNC(=O)c1[nH]cnc1C(=O)N[C@@H](CCCCN)C(=O)OC(C)(C)C	0.13%
COc1ccc(C(=O)NCC(=O)N/N=C/c2ccc([N+](=O)[O-])s2)cc1OC	-1.7%
O=C(CC1Nc2ccccc2NC1=O)Nc1ccccc1 (stereo not given)	101% (active)
COc1ccc2c(Cl)c(C(=O)NCc3ccco3)sc2c1	-3%
COc1ccc(N(CC(=O)N/N=C/c2cccs2)S(=O)(=O)c2ccc(OC)c(OC)c2)cc1	1.41%
Cc1cccc(Nc2nc(NCCO)nc(N3CCCC3)n2)c1	19.5%
COc1ccc(C2NC(=O)c3ccccc3N2)cc1 (stereo not given)	102% (active)
CCn1c(CN2C(=O)CSc3ccccc32)n[nH]c1=S	1.51%
O=C(c1ccc(F)cc1)C1CCN(Cc2cn[nH]c2-c2ccccc2)CC1	3.88%
Nc1ccc2nn(-c3ccc(Cl)cc3)nc2c1	109% (active)
CCCc1cc(=O)oc2c(C)c(OCC(=O)NCc3ccccn3)ccc12	65.7% (active)
CCc1ccc(-c2cc(C(=O)NN3CCN(C)CC3)c3ccccc3n2)cc1	30.5%
CCCCOc1ccc(CSC(=N)N)cc1[N+](=O)[O-]	15%
C=CCn1c(SCC(=O)Nc2ccc(NC(C)=O)cc2)nc2sc(C)c(C)c2c1=O	0.33%
CCN(CC)CCN(C(=O)c1ccc(N2C(=O)CCC2=O)cc1)c1nc2cc3c(cc2s1)OCO3	6.01%
COc1cccc(NC(=O)Cn2cnc3sc(C)c(S(=O)(=O)N4CCN(C)CC4)c3c2=O)c1	3.14%
Cc1ccc(-c2nc3ccccc3[nH]2)cc1N	47.4% (active)
COc1cccc(C(O)Cc2nc3ccccc3n2C)c1OC (stereo not given)	6.17%
Oc1cccc2ccc(/C=C/c3ccc(Br)s3)nc12	52.2% (active)
O=c1[nH]c2cccnc2n1-c1ccc([N+](=O)[O-])cc1	60.9% (active)
CCC(C)NC(=O)C1CCC(=O)N1Cc1ccc(C)cc1 (stereo not given)	4.04%
O=[N+]([O-])c1cc(S(=O)(=O)NCCc2ccccn2)ccc1Cl	-0.28%
COc1ccc(CCNC(=O)C(=O)NCC2OCCN2S(=O)(=O)c2cccs2)cc1OC (stereo not given)	-2.65%
O=C(O)c1cccc(NC(=S)N/N=C/c2c[nH]c3ccccc23)c1	22%

Structure (SMILES)	activation
COc1ccccc1C(=O)NC(=S)Nc1ccccc1N1CCCCC1	76.4% (active)
COC(=O)c1ccc([C@@H](O)[C@H](C)C(=O)CC(=O)OC(C)(C)C)cc1	1.52%
Cn1nc(C(F)(F)F)c2cc(C(=O)N3CCOCC3)sc21	-0.43%
O=C(CN(c1ccc2c(c1)OCCO2)S(=O)(=O)c1ccccc1)Nc1ccc2c(c1)OCO2	79.1% (active)
CCCCNC(=O)C1CCCNC1=O (stereo not given)	-1.12%
COc1ccc(C(=O)Nc2cc(S(=O)(=O)N3CCCC3)ccc2Cl)cc1	3.58%
O=c1c(/C=N/O)coc2ccc(Cl)cc12	-0.55%
COc1ccc(CCNC(=O)c2nnc(CS(=O)(=O)c3ccccc3)o2)cc1OC	-2.96%
Cc1c(C(=O)Nc2cccc(S(=O)(=O)N3CCOCC3)c2)oc2ccccc12	67.5% (active)
O=C(CSC1=NCCS1)Nc1nc(-c2ccccc2)cs1	18.4%
CCCN1C(=O)C(NC(C)=O)c2cc(OC)ccc21 (stereo not given)	0.18%
COc1ccc(CCN(C(=O)COc2ccccc2)c2nc(-c3ccccc3)cs2)cc1OC	23.4%
COc1ccc(-c2cc(C(=O)NCCCn3ccnc3)no2)cc1	15.1%
CCNC(=O)NNC(=O)C1CC(c2cccs2)=NO1 (stereo not given)	3.35%
Cc1cc(C)n(CC(O)CN(c2ccccc2)S(=O)(=O)c2ccc3ccccc3c2)n1 (stereo not given)	2.73%
CC(C)CCNC(=O)C1CCC(CNc2c(N3CCC(C)CC3)c(=O)c2=O)CC1 (stereo not given)	7.38%
C=CCN1C(=O)C2(OCCCO2)c2cccc(Cl)c21	-2.96%
CC(C)c1ccc(NC(=S)NC2CC3C=CC2C3)cc1 (stereo not given)	7.48%
O=c1c2c(nc3cc(-c4cccc(Cl)c4)[nH]n13)CCCC2	5.09%
CCn1nc(C)c(/C=N/NC(=O)Cc2ccc(Cl)cc2)c1C	56.2% (active)
Fc1ccc(-c2csc(-c3ccc(C4SCCS4)cc3)n2)cc1F	27.6%
COC(=O)Cn1nc(-c2ccccc2)c2cc(Cl)ccc21	1.76%
CCOC(=O)c1cc(S(=O)(=O)NCCc2ccc(OC)c(OC)c2)cn1C	1.77%
Brc1cnc2ccccc2c1N1CCCCC1	-3.31%
COC(=O)c1ccc(NC(=O)Nc2ccc(C)cc2)cc1	1.57%

Structure (SMILES)	activation
O=C(CSc1nc2ccccc2[nH]1)Nc1nc(-c2ccccc2)c(-c2ccccc2)o1	5.78%
Cc1ccc(S(=O)(=O)N(C)c2ccc(OCC(=O)OCC(=O)N(CC#N)c3ccccc3)cc2)cc1	-1.55%
O=C(NCCCn1ccnc1)c1ccccc1F	12.6%
COc1ccc2nc3n(c(=O)c2c1)-c1ccc(Cl)cc1C(=O)NC3Cc1ccccc1 (stereo not given)	1.56%
CCOC(=O)C1CCN(S(=O)(=O)c2ccc3c(c2)N(C)C(=O)CC(=O)N3C)CC1	-0.75%
Cn1cc(CCC(=O)NCc2ccc3c(c2)OCO3)c2ccccc21	8.58%
CCCCn1c(N)c(N(CCOC)C(=O)CSCC(=O)Nc2cccc(C)c2)c(=O)[nH]c1=O	1.66%
C[C@@H](Nc1nc(-c2ccccc2)nc2c1oc1ccccc12)C(=O)O	16.4%
CC(C)(C)c1cc(C(=O)NCc2cccnc2)ccn1	5.21%
CCC(C)C(=O)Nc1cc([N+](=O)[O-])ccc1Cl (stereo not given)	12%
CSc1ccc(C#N)cc1NC(=O)c1cccc(Cl)c1	58.8% (active)
CCOc1ccc(C2=CC(c3ccccc3)n3ncnc3N2)cc1 (stereo not given)	-3.83%
CCOc1ccccc1C1NC(=O)NC(C)=C1C(=O)OCc1ccco1 (stereo not given)	-1.31%
CCCCn1nc(C(=O)Nc2ccc(S(=O)(=O)Nc3ncccn3)cc2)c2ccccc2c1=O	2.56%
O=C(CCCCn1c(=O)[nH]c2ccccc2c1=O)NCc1ccc2c(c1)OCO2	79.9% (active)
CC(C)c1ccc(C2C(C#N)=C(N)Oc3c2oc(CO)cc3=O)cc1 (stereo not given)	1.15%
COC(=O)/C(=C\Nc1ccccc1)NC(=O)c1ccc(Cl)cc1Cl	1.34%
COc1ccc(Cl)cc1-n1c(=S)sc2c(=O)n(-c3ccc(F)cc3)c(SCC(=O)O)nc21	3.11%
c1ccc(-c2nnc(SCc3nc4ccccc4[nH]3)o2)cc1	59.8% (active)
CN(CCN1CCOCC1)Cc1nc(-c2ccc3c(c2)OCO3)no1	10.5%
CC1(C)CC(=O)C=C(NCCN2CCNCC2)C1	3.32%
COc1ccc(/C=N/NC(=O)c2ccc3c(c2)OCCO3)c(OC)c1	2.32%
CCCCNC(=O)C1(c2ccc(OC)cc2)CCOCC1	0.03%
COc1ccccc1/C=C/C1=NC(=C\N(C)C)/C(=O)O1	57.2% (active)
CCCCCC(=O)N1CCN(S(=O)(=O)c2ccc3c(c2)OCCCO3)CC1	1.73%

Structure (SMILES)	activation
O=[N+]([O-])c1ccc2nc(-c3ccccn3)[nH]c2c1	3.58%
O=C(NC1CCCC1)C(=O)c1c[nH]c2ccccc12	-1.15%
Cc1cc(Nc2ccc(Br)cc2)nc2ccccc12	54.1% (active)
CC[C@@]1(C(=O)OC)N[C@H](CN(C)C(C)=O)[C@@H]2C(=O)N(C)C(=O)[C@@H]21	-0.36%
O=C(CSc1nnc(-c2ccccc2O)o1)NC1CCCCC1	-6.68%
Cc1nnc2n1N=C(c1ccccc1)CS2	1.52%
C#CCNC(=O)C1=C[C@@H](c2ccccc2)[C@H](CCCO)[C@@H](OCC)O1	1.77%
O=C(Nc1cccn(Cc2ccccc2Cl)c1=O)NC1CCCCC1	-0.61%
COc1ccccc1/C=N\Nc1cc(C)nc(-n2nc(C)cc2C)n1	70.2% (active)
COc1ccc(OC)c(-c2csc(NC(=O)COC(=O)C3CC3)n2)c1	-1.02%
CCN(CC)S(=O)(=O)c1cccc(-c2n[nH]c(=S)n2/N=C/c2ccc(C(=O)OC)cc2)c1	5.2%
CCC(=O)/C(=C(/O)c1ccccc1)c1nc2ccccc2[nH]1	64.6% (active)
COc1ccc(C2Nc3ccccc3C(=O)N2c2ccc(Cl)cc2)cc1Cn1cc([N+](=O)[O-])cn1 (stereo not given)	57.9% (active)
Cc1cc(=O)n2[nH]c(-c3cccc(Cl)c3)cc2n1	50.5% (active)
COc1cccc(CN(C)CC2CCCN(CCc3ccc(Cl)cc3)C2)c1OC (stereo not given)	-2.92%
O=C(CCl)Nc1cccc(CP(=O)(c2ccccc2)c2ccccc2)c1	-0.56%
O=C1CCc2cc(S(=O)(=O)Nc3ccc(C(F)(F)F)cc3)cc3c2N1CC3	-2.33%
O=C(Nc1ccc2sc3ccccc3c(=O)c2c1)c1ccccc1Cl	49.1% (active)
O=c1ccc2cc(S(=O)(=O)Nc3ccccc3F)ccc2o1	-0.99%
C/C(=N\NC(=S)Nc1ccc(C)cc1)c1cc2ccccc2o1	70.2% (active)
COc1ccc(NCCc2ccccn2)cc1	4.86%
C=CCNc1ncnc2ccc(Br)cc12	0.32%
COc1ccc2c(c1)CC[C@@H]1[C@@H]2CC[C@]2(C)C(=O)CC[C@@H]12	-1.47%
COc1cc(NC(=O)CSc2ccc(-c3cccnc3)nn2)cc(OC)c1	44.9%
COc1ccc(Cl)cc1C(=O)NNC(=S)NC(=O)/C=C/c1ccco1	4.8%
